# RGS7-Gao reg = human RGS7-Galphao interaction regulation; P09471; AID 1439; Multiplexed bead flow cytometry, RGS7-Galphao binding; actives lie on both sides; binding response (% of control), % at 10 µM; hit rate 0.35% among 220,000; in the data active = binding response below about 49% or above about 150%; inconclusive = no clear call, values can overlap the other calls; inactive = in between;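 also: fluorescent Galphao held in activated GDP-AlF4 state binding bead-coupled RGS7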
# RGS4-Gao reg = human RGS4-Galphao interaction regulation. P09471. Multiplexed bead flow cytometry, RGS4-Galphao binding; actives lie on both sides. binding response (% of control), % at 10 µM. hit rate 0.33% among 220,000; in the data active = binding response below about 49% or above about 150%; inactive = in between;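 also: fluorescent Galphao activated with aluminum fluoride binding bead-coupled RGS4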
# Avidin bead fluor = compound fluoresces at 488/530 nm on avidin beads. compound fluorescence 488/530 nm, flow cytometry; active compounds read high. fluorescence (KMESF) at 10 µM. hit rate 0.38% among 220,000. AID 1775; in the data active = fluorescence above about 47
# RGS8-Gao = regulators of human RGS8-Galphao interaction | P09471 | multiplexed bead flow cytometry, RGS8-Galphao binding; actives lie on both sides | response (percent of control binding), % at 10 µM | hit rate 0.34% among 220,000 | AID 1423; in the data active = response below about 60% or above about 140%; inactive = in between;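 also: Galphao activated as the GDP aluminium fluoride complex binding bead-coupled RGS8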
# GSH bead fluor = compound fluoresces at 488/530 nm on GSH beads; hit rate 0.25% among 190,000; fluorescence (KMESF) at 10 µM; GSH beads flow cytometry, compound fluorescence 488/530 nm; active compounds read high; in the data active = fluorescence above about 89;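 also: glutathione beads carrying GST-tagged Bcl family fusion proteins plus one bare bead set; values are compound well signal with DMSO vehicle wells as background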
# RGS16-Gao HTS = RGS16-Galphao interaction regulator (human). O15492+P09471. bead-based flow cytometry RGS16-Galphao binding, fluorescence; actives lie on both sides. binding response (% of control), % at 10 µM. hit rate 0.38% among 220,000. AID 1441;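 also: Galphao activated by GDP with aluminum fluoride before binding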
# Target sequence (O15492 whole entry, looked up): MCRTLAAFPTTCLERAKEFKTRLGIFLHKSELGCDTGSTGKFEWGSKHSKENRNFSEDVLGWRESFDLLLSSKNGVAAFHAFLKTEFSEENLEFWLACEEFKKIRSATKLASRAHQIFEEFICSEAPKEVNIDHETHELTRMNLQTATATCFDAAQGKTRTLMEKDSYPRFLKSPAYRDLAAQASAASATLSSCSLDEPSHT
# Target sequence (P09471 whole entry, looked up): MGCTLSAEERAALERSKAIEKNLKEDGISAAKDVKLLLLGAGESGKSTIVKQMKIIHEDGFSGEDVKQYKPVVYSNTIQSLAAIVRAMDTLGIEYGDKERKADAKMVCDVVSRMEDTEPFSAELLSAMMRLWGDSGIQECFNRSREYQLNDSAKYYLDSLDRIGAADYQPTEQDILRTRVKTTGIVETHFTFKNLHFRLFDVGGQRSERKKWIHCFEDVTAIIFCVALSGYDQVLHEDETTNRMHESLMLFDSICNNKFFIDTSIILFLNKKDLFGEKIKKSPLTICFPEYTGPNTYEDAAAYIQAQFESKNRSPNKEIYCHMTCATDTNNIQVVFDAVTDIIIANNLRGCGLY
# RGS4-Gao HTS = modulates binding between human RGS4 and Galphao; AID 1504; hit rate 99% among 1,600; multiplexed bead flow cytometry, RGS–Galpha-o binding; RGS4–Galpha-o binding response, % at 10 µM; shares compounds with RGS16-Gao HTS;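 also: fluorescently labeled Galpha-o bound to GDP with aluminium fluoride binding biotinylated RGS beads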
# Avidin counter = counter-screen: compounds disrupting biotin binding to avidin beads; AID 1783; inhibition, % at 10 µM; 1,700 tested, under 10 active; shares compounds with RGS16-Gao HTS; streptavidin beads, fluorescein-biotin binding, flow cytometry;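 active = inhibition above 50%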;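 also: median green fluorescence of gated singlet beads compared with DMSO control wells; 0% = DMSO wells and 100% = complete loss of bead fluorescence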
# RGS8-Gao confirm = RGS8-Galphao interaction regulation, single point confirmation | shares compounds with RGS16-Gao HTS | bead-based flow cytometry RGS8-Galphao binding, fluorescence; actives lie on both sides | binding response (% of control), % at 10 µM | hit rate 3% among 1,700 | AID 1836; in the data active = binding response below about 72% or above about 130%; inactive = in between;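 also: Galphao activated as GDP AlF4 complex before binding bead RGS8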
# RGS7-Gao single = RGS7-Galphao interaction regulation, single point confirmation; shares compounds with RGS16-Gao HTS; hit rate 7.8% among 1,700; response (percent of control binding), % at 10 µM; bead-based flow cytometry RGS7-Galphao binding; actives lie on both sides; in the data active = response below about 75% or above about 130%; inactive = in between;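 also: fluorescent Galphao activated with GDP and aluminum fluoride binding bead-coupled RGS7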
# RGS16-Gao conf = RGS16-Galphao interaction regulation, single point confirmation; AID 1838; shares compounds with RGS16-Gao HTS; response (% of control binding), % at 10 µM; bead-based flow cytometry, RGS16-Galphao binding; actives lie on both sides; hit rate 4% among 1,700; in the data active = response below about 74% or above about 130%; inactive = in between;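 also: Galphao activated as the GDP aluminium fluoride complex binding bead-coupled RGS16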
# RGS4-Gao confirm = confirmation of regulators of human RGS4-Galphao interaction; hit rate 4% among 1,700; binding response (% of control), % at 10 µM; shares compounds with RGS16-Gao HTS; RGS4-Galphao binding, multiplexed bead flow cytometry; actives lie on both sides; in the data active = binding response below about 74% or above about 130%; inactive = in between
# RGS19-Gao single = confirmation of regulators of human RGS19-Galphao interaction; shares compounds with RGS16-Gao HTS; bead-based flow cytometry RGS19-Galphao binding; actives lie on both sides; response (percent of control binding), % at 10 µM; hit rate 5% among 1,700; AID 1841; in the data active = response below about 50% or above about 160%; inactive = in between;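 also: 100% = no compound control and 0% = blank background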
# * = called active by the depositor; ? = inconclusive; . = no result given; [ ] = dose if it differs, or a comment. Hits are enriched below; roughly 1.2% of the tested compounds scored in any of these assays. Unless noted, no rule for the calls is given here.
SMILES,RGS7-Gao reg,RGS4-Gao reg,Avidin bead fluor,RGS8-Gao,GSH bead fluor,RGS16-Gao HTS,Avidin counter,RGS8-Gao confirm,RGS7-Gao single,RGS16-Gao conf,RGS4-Gao confirm,RGS19-Gao single,others
CCCN(CCC)c1nc(N(CCC)CCC)[nH]c(=O)n1,5.2*,16*,1,20*,17,9.2*,1,99,99,98,99,97,
O=C(NCc1ccccc1)c1ccc(C(=O)N(C2CCCCC2)C2CCCCC2)cc1,.,.,.,.,41,.,-1,93,86,90,93,86,
Cc1nn(-c2ccccc2)c2sc(C(=O)N3CCCCC3)cc12,.,.,.,.,47,.,-2,101,97,106,103,105,
CC(C)(C)c1cc(C(=O)N/N=C/c2ccco2)n[nH]1,115,114,17,136,9,279*[activator],0,95,91,94,94,87,RGS4-Gao HTS=114*
COc1cc2c(cc1NC(=S)NC(=O)/C=C/c1ccco1)oc1ccccc12,99,103,7,89,4,21*,0,103,102,100,103,77,RGS4-Gao HTS=103*
CCN(Cc1ccccc1)C(=O)c1nn(-c2ccc(OC)cc2)c(=O)c2c1c1ccccc1n2C,94,102,11,102,11,103,.,.,.,.,.,.,
O=C(Cc1c[nH]c2ccccc12)N/N=C/c1ccc(F)cc1,87,92,7,78,14,21*,1,104,99,103,105,102,RGS4-Gao HTS=92*
CSc1ccccc1NC(=O)C1C2CCC(C2)C1C(=O)O (stereo unspecified),33*,24*,1,40*,14,21*,2,100,100,102,101,115,
Cc1cc(=O)oc(C)c1C(=O)Nc1ccc(F)cc1,?,94,2,98,.,91,.,.,.,.,.,.,
O=C(NCC1(c2ccccc2)CCCC1)C(=O)N1CCOCC1,81,83,12,66,12,21*,0,102,106,105,104,80,RGS4-Gao HTS=83*
O=C(C1CCC(N2C(=O)C3CC=CCC3C2=O)CC1)N1CCCCC1 (stereo unspecified),118,129,6,170*[activator],7,397,0,110,108,119,110,114,RGS4-Gao HTS=129*
COc1ccc(SC[C@H](Cc2ccccc2)N2CCN(C)CCC2=O)cc1,?,104,9,101,.,102,.,.,.,.,.,.,
COC(=O)CNC(=O)COC(=O)c1cc(Cl)cc(Cl)c1N,102,100,31,98,22,100,.,.,.,.,.,.,
Cc1ccc(C)c(S(=O)(=O)N2CCCOC2CNC(=O)C(=O)NCc2ccncc2)c1 (stereo unspecified),101,102,11,100,23,99,.,.,.,.,.,.,
CCNC(=O)NC(=O)CSc1ccc(NC(C)=O)cc1,54,47*,13,73,12,58,0,110,113,114,108,121,
Cc1ccc(C2CC(c3cccs3)=NN2C(=O)CSc2nc3ccccc3o2)cc1 (stereo unspecified),101,103,12,100,14,101,.,.,.,.,.,.,
COc1ccccc1NC(=O)CN(c1ccc([N+](=O)[O-])cc1)S(=O)(=O)c1ccccc1,79,113,6,85,15,185*[activator],-2,99,98,102,101,102,RGS4-Gao HTS=113*

# Bioassay records from PubChem.
